Compound activity as filed in PubChem BioAssay.
Shown is part of a subset that was picked to be rich in hits.
C diff growth – blocks growth of Clostridium difficile; Clostridium difficile clinical isolate growth, OD600, 24 h; hits give low values; growth activity, negative = inhibition, % at 16 µg/mL (by protocol); 86,000 compounds, 0.25% hits;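 active = mean growth activity at or below -80% and every replicate also at or below -80%; inconclusive = mean at or below -80% but some replicate above -80%; inactive = mean growth activity above -80%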
T cruzi growth-1 – T. cruzi proliferation inhibition; T. cruzi beta-gal in NIH3T3, GalScreen luminescence, 90 h; inhibition, % at 8.34 µM; 77,000 compounds, 5.9% hits; AID 624255;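 active = mean inhibition above about 93%, with at least 55% of replicates each passing it, limit read from the data, passing the limit was not always enough; inconclusive = only one of those two conditions holds; inactive = neither condition holds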
T cruzi growth-2 – inhibitors of T. cruzi proliferation; shares compounds with T cruzi growth-1; T. cruzi beta-gal in NIH3T3, GalScreen luminescence, 90 h; inhibition, % at 8.35 µM; 5,600 compounds, 72% hits;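 active = mean replicate inhibition above about 95% and at least 55% of replicates individually reaching it, limit read from the data; inconclusive = only one of the two criteria is met; inactive = neither criterion is met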
T cruzi growth-3 – Trypanosoma cruzi proliferation inhibition; T. cruzi beta-gal in NIH3T3, GalScreen luminescence, 90 h; inhibition, % at 2.09 µM; shares compounds with T cruzi growth-1; 5,600 compounds, 21% hits;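 active = mean inhibition above about 95%, with at least 55% of replicates also reaching it, limit read from the data; inconclusive = meets just one of the two conditions; inactive = meets neither condition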
3T3 cytotox – kills mouse NIH/3T3 fibroblasts; shares compounds with T cruzi growth-1; NIH/3T3 viability, CellTiter-Glo ATP luminescence, 90 h; cytotoxicity (signal decrease), % at 8.35 µM; 5,600 compounds, 14% hits;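 active = mean signal decrease across replicates above about 35% based on untreated-well scatter, with enough replicates individually passing, limit read from the data; inconclusive = no rule stated though some were filed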
3T3 cytotox 2 – cytotoxicity in mouse NIH/3T3 fibroblasts; NIH/3T3 viability, CellTiter-Glo ATP luminescence, 90 h; 5,600 compounds, 56% hits; AID 651744; inhibition, % at 24.9 µM; shares compounds with T cruzi growth-1;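 active = mean loss of cell viability signal at or above a set limit, and enough replicates individually reaching it; inconclusive = meets only the mean limit or only the replicate share; inactive = meets neither condition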
A number is an active result.

For C[C@H]1CCCCO[C@H](CN(C)C(=O)Nc2ccc(C(F)(F)F)cc2)[C@@H](C)CN([C@@H](C)CO)C(=O)c2cc(NC(=O)Nc3ccc4c(c3)OCO4)ccc2O1 the results were C diff growth inactive, T cruzi growth-1 107, T cruzi growth-2 102, T cruzi growth-3 110, 3T3 cytotox inactive and 3T3 cytotox 2 inactive.
`O=C(c1ccncc1)N1CC(=O)N2[C@H](CO)[C@H](c3ccc(-c4ccccc4)cc3)[C@H]2C1` gave C diff growth inactive.
COc1cccc(NC(=O)N(C)C[C@H]2Oc3cc(-c4ccccc4OC)ccc3S(=O)(=O)N([C@H](C)CO)C[C@H]2C)c1 was read as C diff growth inactive.
For O=C(CN1CCOCC1)N1CCCCN2[C@H](C1)[C@H](c1ccc(-c3ccccc3)cc1)[C@@H]2CO the results were C diff growth inactive and T cruzi growth-1 inactive.
Screening C[C@H](CO)N1C[C@H](C)[C@@H](CN(C)CC2CCCCC2)OCCCC[C@H](C)Oc2ccc(NC(=O)CCC(F)(F)F)cc2C1=O returned C diff growth inactive and T cruzi growth-1 inactive.
Screening C[C@@H]1CCCCO[C@@H](CN(C)Cc2ccc(Cl)c(Cl)c2)[C@H](C)CN([C@@H](C)CO)C(=O)c2cc(NS(=O)(=O)c3cccs3)ccc2O1 returned C diff growth inactive, T cruzi growth-1 inconclusive, T cruzi growth-2 96.5, T cruzi growth-3 107.9, 3T3 cytotox 117.7 and 3T3 cytotox 2 103.4.
For COc1ccc(CN(C)C[C@H]2Oc3ccc(NS(=O)(=O)c4ccc(Cl)cc4)cc3CC(=O)N([C@@H](C)CO)C[C@@H]2C)cc1 the results were C diff growth inactive, T cruzi growth-1 107, T cruzi growth-2 97, T cruzi growth-3 inactive, 3T3 cytotox inactive and 3T3 cytotox 2 86.
O=S(=O)(c1cccs1)N1CCCCN2[C@H](C1)[C@H](c1ccc(Br)cc1)[C@@H]2CO was read as C diff growth inactive, T cruzi growth-1 109, T cruzi growth-2 100, T cruzi growth-3 inactive, 3T3 cytotox inactive and 3T3 cytotox 2 inactive.
`C[C@@H]1CN([C@@H](C)CO)S(=O)(=O)c2ccc(-c3ccc(C#N)cc3)cc2O[C@@H]1CN(C)Cc1cccc(F)c1` gave C diff growth inactive.
For C[C@@H]1CCCCO[C@H](CN(C)Cc2ccc(C(F)(F)F)cc2)[C@@H](C)CN([C@H](C)CO)C(=O)c2cc(NC(=O)C3CCCCC3)ccc2O1 the results were C diff growth inactive and T cruzi growth-1 inactive.
Screening CO[C@H]1CN(C)C(=O)c2cc(NC(C)=O)ccc2OC[C@@H](C)N(Cc2cc(F)ccc2F)C[C@@H]1C returned T cruzi growth-1 inactive.
Screening C[C@@H]1CN([C@H](C)CO)S(=O)(=O)c2ccc(C#Cc3ccc(F)cc3)cc2O[C@H]1CN(C)C returned C diff growth inactive and T cruzi growth-1 inactive.
`Cc1noc(C)c1S(=O)(=O)Nc1ccc2c(c1)C(=O)N([C@@H](C)CO)C[C@H](C)[C@@H](CN(C)CC1CC1)O2` gave C diff growth inactive and T cruzi growth-1 inactive.
`COCC#Cc1ccc2c(c1)O[C@@H](CN(C)CC1CCCC1)[C@H](C)CN([C@H](C)CO)S2(=O)=O` gave C diff growth inactive, T cruzi growth-1 110, T cruzi growth-2 98, T cruzi growth-3 inactive, 3T3 cytotox 44 and 3T3 cytotox 2 104.
`OC[C@@H]1[C@H](c2ccc(C#Cc3ccccc3)cc2)[C@H]2CN(Cc3cncnc3)CCCCN12` gave C diff growth inactive, T cruzi growth-1 119, T cruzi growth-2 98, T cruzi growth-3 102, 3T3 cytotox 37 and 3T3 cytotox 2 102.
For Cc1ccc(-c2ccc([C@H]3[C@@H](CO)N4CCCCN(C(=O)Nc5cccc(F)c5)C[C@@H]34)cc2)cc1 the results were C diff growth inactive and T cruzi growth-1 inactive.
Screening C[C@@H]1CN([C@@H](C)CO)C(=O)c2cc(C#CC3CCCC3)cnc2O[C@H]1CN(C)C(=O)c1ccncc1 returned C diff growth inactive.
Screening O=C(Nc1ccc2c(c1)[C@H]1C[C@H](CC(=O)N3CCCCC3)O[C@@H](CO)[C@H]1O2)Nc1ccccc1F returned C diff growth inactive and T cruzi growth-1 inactive.
Screening CN1C(=O)c2cc(NC(=O)c3cccc(F)c3)ccc2OC[C@H]2O[C@H](CC(=O)N3CCc4ccccc4C3)CC[C@@H]21 returned C diff growth inactive and T cruzi growth-1 inactive.
Screening C[C@H]1CCCCO[C@H](CN(C)C(=O)Nc2ccc(C(F)(F)F)cc2)[C@@H](C)CN([C@@H](C)CO)C(=O)c2cc(NC(=O)Cc3ccccc3)ccc2O1 returned C diff growth inactive, T cruzi growth-1 inconclusive, T cruzi growth-2 101, T cruzi growth-3 113, 3T3 cytotox inactive and 3T3 cytotox 2 inactive.
`O=S(=O)(c1ccccc1)N1C[C@H]2[C@@H](c3ccccc31)[C@@H](CO)N2Cc1ccc2c(c1)OCO2` gave C diff growth inactive, T cruzi growth-1 101, T cruzi growth-2 101, T cruzi growth-3 inactive, 3T3 cytotox inactive and 3T3 cytotox 2 inactive.
Screening CCC(=O)NC[C@@H]1[C@H](c2ccc(C3=CCCC3)cc2)[C@@H](CO)N1C(=O)C1CC1 returned C diff growth inactive and T cruzi growth-1 inactive.
Screening COc1cccc(-c2ccc3c(c2)O[C@H](CN(C)Cc2cccnc2)[C@H](C)CN([C@@H](C)CO)S3(=O)=O)c1 returned C diff growth inactive, T cruzi growth-1 100, T cruzi growth-2 97, T cruzi growth-3 101, 3T3 cytotox 63 and 3T3 cytotox 2 66.
Screening CCCNC(=O)C[C@H]1C[C@H]2c3cc(NC(=O)c4ccc5c(c4)OCO5)ccc3O[C@H]2[C@@H](CO)O1 returned C diff growth inactive and T cruzi growth-1 inactive.
Screening C[C@H]1CN([C@@H](C)CO)S(=O)(=O)c2ccc(C#Cc3ccccc3)cc2O[C@@H]1CN(C)C(=O)Nc1ccccc1 returned C diff growth inactive, T cruzi growth-1 119.0, T cruzi growth-2 101.6, T cruzi growth-3 inactive, 3T3 cytotox inactive and 3T3 cytotox 2 40.2.
Screening CS(=O)(=O)Nc1ccc2c(c1)[C@H]1C[C@H](CC(=O)NCc3ccccn3)O[C@@H](CO)[C@H]1O2 returned C diff growth inactive and T cruzi growth-1 inactive.
Screening C[C@@H]1CN([C@@H](C)CO)S(=O)(=O)c2ccc(C3=CCCCC3)cc2O[C@H]1CN(C)CC1CCCC1 returned C diff growth inactive, T cruzi growth-1 123, T cruzi growth-2 102, T cruzi growth-3 inactive, 3T3 cytotox 120 and 3T3 cytotox 2 106.
Screening N#C[C@H]1[C@@H](c2ccc(-c3cccnc3)cc2)[C@@H](CO)N1C(=O)Nc1ccc(F)cc1 returned C diff growth inactive, T cruzi growth-1 105.5, T cruzi growth-2 108.4, T cruzi growth-3 inactive, 3T3 cytotox inactive and 3T3 cytotox 2 inactive.
`COc1cccc(NC(=O)N(C)C[C@@H]2Oc3cc(C#CC4(O)CCCC4)ccc3S(=O)(=O)N([C@@H](C)CO)C[C@H]2C)c1` gave C diff growth inactive.
